# Measurements reported in PubChem BioAssay (NCI).
# Several values for one entry are separate records, joined by “and”; a condition that tells them apart may be missing. Equal values may be shown once. This is part of a sample that, as a whole, favours compounds with a hit. Of some 83,000 tested, about 20% had one in any assay.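 The endpoint reported here, percent growth, reads 100 for growth as untreated, 0 for no net growth and -100 for all cells dead.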 Activity calls are given as the source filed them. How the source made its calls: active means growth percent below 10; inactive means the rest.
# Tested on: MDA-MB-468 breast
# Experiment: NCI-60 one-dose screen, 48 h (100 = growth as untreated, 0 = no growth, -100 = all killed)
# Conditions: 10 µM unless noted
row,Compound,growth
1,COc1ccc2oc3c(C)c4c(c(C)c3c2c1)C(=O)N(Cc1ccccc1)C4=O,100% (inactive)
2,Nc1c2ccccc2nc2ccccc12,-45.4% (active) and 2.95% (active) and 23% (inactive)
3,O=C(CN1C=NC2C(N3CCOCC3)=NC=NC21)c1ccc(Br)cc1 (stereo unspecified),99% (inactive)
4,COc1cccc2c(N=NC(=O)c3ccc(S(N)(=O)=O)cc3)c(O)[nH]c12,101% (inactive)
5,Clc1ccccc1C(c1ccccc1)(c1ccccc1)n1ccnc1,2.94% (active)
6,O=C1/C(=C\c2cccc(OCCCCCOc3ccc(Cl)cc3)c2)N=C2SCCCN12,9.3% (active)
